SENP7 block – inhibitors of human SENP7 protease; 330,000 compounds, 1.5% hits; inhibition, % at 5 µM; Q9BQF6; recombinant SENP7, Z-RLRGG-aminoluciferin luminescence, 40 min; AID 434973;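 active means inhibition above about 50% at the single test dose, limit read from the data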;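 further: plate controls were DMSO with enzyme for no effect and no enzyme buffer wells for full effect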
SENP8 block-1 – blocks the human protease SENP8; inhibition, % at 10 µM; purified SENP8, Z-RLRGG-aminoluciferin cleavage, luminescence; Q96LD8; 330,000 compounds, 1.2% hits; in the data active means inhibition above about 50%
Target sequence (Q96LD8 whole entry, looked up): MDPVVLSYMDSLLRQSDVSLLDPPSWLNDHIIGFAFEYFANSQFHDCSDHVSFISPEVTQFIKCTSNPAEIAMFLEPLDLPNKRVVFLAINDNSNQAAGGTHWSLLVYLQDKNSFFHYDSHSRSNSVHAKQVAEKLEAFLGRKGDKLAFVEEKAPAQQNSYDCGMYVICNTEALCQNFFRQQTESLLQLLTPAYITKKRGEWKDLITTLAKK
SENP8 block-2 – inhibitors of human SENP8 protease. Q96LD8. recombinant SENP8, Nedd8 substrate fluorescence. inhibition, % at 20 µM. 360,000 compounds, 0.64% hits; in the data active means inhibition mostly above about 40%, no sharp cut-off; inactive means mostly below about 27%
HSP90 inh – blocks HSP90-mediated luciferase refolding in reticulocyte lysate | Rabbit reticulocyte lysate, luciferase refolding luminescence, 3 h | inhibition, % at 5.6 µM | 290,000 compounds, 0.91% hits | AID 1789;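 active means inhibition above the screen-wide mean plus 3 SD, computed separately per campaign, cut at about 16% in these data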;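 further: 0% = DMSO wells and 100% = 60 µM geldanamycin wells; inhibitors lower the luminescence because luciferase stays unfolded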
SENP6 inh – inhibitors of human SENP6 protease; Q9GZR1; Recombinant SENP6 catalytic domain, aminoluciferin luminescence; inhibition, % at 10 µM; 330,000 compounds, 1.8% hits; AID 2599;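 active means inhibition above about 50% at the single tested dose, limit read from the data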;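 further: plate controls were DMSO wells with enzyme for no effect and DMSO wells lacking enzyme for full effect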
HSP90 inh confirm – HSP90 inhibition, confirmation assay | shares compounds with HSP90 inh | rabbit reticulocyte lysate, luciferase refolding luminescence, 3 h | inhibition, % at 5.9 µM | 2,300 compounds, 64% hits; in the data active means inhibition above about 18%;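 further: 0% = vehicle wells and 100% = reference inhibitor wells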
FLuc counter – counter-screen for HSP90 inhibitors: inhibitors of firefly luciferase; shares compounds with HSP90 inh; purified native firefly luciferase, luminescence; inhibition, % at 5.9 µM; 2,300 compounds, 48% hits;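 active means inhibition above the mean inhibition of all tested sample wells plus 3 SD, cut at about 10% in these data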;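 further: 0% = DMSO with luciferase and 100% = wells lacking luciferase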
SENP8 conf-1 – confirmation of human SENP8 protease inhibitors; Recombinant SENP8, Z-RLRGG-aminoluciferin luminescence, 60 min; inhibition, % at 12.5 µM; AID 488912; 6,200 compounds, 40% hits; shares compounds with SENP7 block;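 active means mean inhibition across replicates above about 50%, limit read from the data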
SENP6 conf – human SENP6 inhibition, confirmed. shares compounds with SENP7 block. recombinant SENP6, Z-RLRGG-aminoluciferin luminescence. inhibition, % at 12.5 µM. 6,200 compounds, 58% hits
SENP7 conf – confirmation of human SENP7 protease inhibitors | AID 488917 | shares compounds with SENP7 block | 6,200 compounds, 69% hits | inhibition, % at 12.5 µM | recombinant SENP7, Z-RLRGG-aminoluciferin luminescence, 40 min
Casp3 SENP sel – selectivity test for SENP inhibitors: human caspase-3 inhibition | AID 488918 | 6,200 compounds, 60% hits | purified caspase-3, Z-DEVD-aminoluciferin luminescence, 60 min | shares compounds with SENP7 block | inhibition, % at 12.5 µM;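 active means mean inhibition above about 50%, limit read from the data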;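 further: plate controls were enzyme with DMSO for no effect and wells without caspase-3 for full effect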
Target sequence (P42574 28-227 limits assumed): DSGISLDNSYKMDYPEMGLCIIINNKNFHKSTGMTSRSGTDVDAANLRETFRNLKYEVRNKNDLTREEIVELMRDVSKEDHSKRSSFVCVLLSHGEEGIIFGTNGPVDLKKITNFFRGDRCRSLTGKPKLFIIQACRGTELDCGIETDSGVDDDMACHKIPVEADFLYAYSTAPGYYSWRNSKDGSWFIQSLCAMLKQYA
Luc interf – luminescence interference (SENP counter-screen); 6,200 compounds, 39% hits; shares compounds with SENP7 block; Pre-incubated SENP8/Z-RLRGG-aminoluciferin, luciferase luminescence interference; inhibition, % at 12.5 µM; AID 488919;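 active means mean inhibition above about 50% when retested at one dose, limit read from the data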;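 further: plate controls were DMSO wells with completed reaction for no effect and substrate without enzyme for full effect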
SENP8 conf-2 – confirmation of human SENP8 protease inhibitors | purified SENP8, Nedd8-AMC/pro-Nedd8 cleavage fluorescence, 30 min | AID 624319 | 1,400 compounds, 15% hits | inhibition, % at 25 µM | shares compounds with SENP8 block-2; in the data active means inhibition mostly above about 39%, no sharp cut-off; inactive means mostly below about 34%
Numbers without * were called inactive. In the library only some 2.7% were active in any assay of this set; here they are far more common.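 How the source made its calls, unless noted: active means mean inhibition above about 50% in the one-dose retest (limit read from the data); inactive means the rest.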

Results for O=C(Nc1nc2ccccc2[nH]1)c1ccccc1 ?
SENP7 block: 93*; SENP8 block-1: 90*; SENP8 block-2: 1; HSP90 inh: 17*; SENP6 inh: 96*; HSP90 inh confirm: 57*; FLuc counter: 39*; SENP8 conf-1: 82*; SENP6 conf: 91*; SENP7 conf: 100*; Casp3 SENP sel: 96*; Luc interf: 32

What do the screens show for `O=C(Nc1cccnc1)c1sc2cccc(F)c2c1Cl`?
SENP7 block: -10; SENP8 block-1: -5; SENP8 block-2: 1; HSP90 inh: -3; SENP6 inh: -25

How did COc1ccc2cc(S(=O)(=O)N3CCN(C)CC3)ccc2c1 do in these assays?
SENP7 block: -4; SENP8 block-1: 0; SENP8 block-2: 17; HSP90 inh: -3; SENP6 inh: -9

What do the screens show for `O=c1c2cc(Cl)ccc2nc(-c2ccccc2)n1O`?
SENP7 block: -8; SENP8 block-1: 6; SENP8 block-2: -20; HSP90 inh: 3; SENP6 inh: 6

What do the screens show for `COc1cc(SC)ccc1C(=O)Nc1ncc(C)s1`?
SENP7 block: 94*; SENP8 block-1: 89*; SENP8 block-2: -170; HSP90 inh: 80*; SENP6 inh: 96*; HSP90 inh confirm: 88*; FLuc counter: 85*; SENP8 conf-1: 90*; SENP6 conf: 91*; SENP7 conf: 100*; Casp3 SENP sel: 89*; Luc interf: 35

How did NNC(=O)c1cccc(COc2ccc3c(c2)CCC3)c1 do in these assays?
SENP7 block: 17; SENP8 block-1: 44; SENP8 block-2: 16; HSP90 inh: 36*; SENP6 inh: 69*; HSP90 inh confirm: 66*; FLuc counter: 56*; SENP8 conf-1: 68*; SENP6 conf: 61*; SENP7 conf: 88*; Casp3 SENP sel: 45; Luc interf: 86*

What do the screens show for `Cc1c(C(=O)C(=O)N2CCN(C)CC2)c2ccccc2n1C`?
SENP7 block: 11; SENP8 block-1: 2; SENP8 block-2: 23; HSP90 inh: -2; SENP6 inh: -7

What do the screens show for `CCc1nnc(N/N=C/c2ccc(N3CCC(C)CC3)c([N+](=O)[O-])c2)n1N`?
SENP7 block: 19; SENP8 block-1: 0; SENP8 block-2: 62*; HSP90 inh: 21*; SENP6 inh: -17; HSP90 inh confirm: -2; FLuc counter: -1; SENP8 conf-2: 43*

What do the screens show for `CCn1c(=NC(=O)CS(=O)(=O)c2ccccc2)sc2cccc(OC)c21`?
SENP7 block: 1; SENP8 block-1: 5; SENP8 block-2: -300; SENP6 inh: -1

How did CCOc1cc(NS(=O)(=O)c2ccc(OC)cc2)c(OCC)cc1NC(=O)c1ccco1 do in these assays?
SENP7 block: 3; SENP8 block-1: 4; SENP8 block-2: -10; HSP90 inh: 2; SENP6 inh: 2

Results for Cc1cc2nc(-c3cccnc3SCC(=O)NCc3ccco3)[nH]c2cc1C ?
SENP7 block: 88*; SENP8 block-1: 74*; SENP8 block-2: -290; HSP90 inh: 18*; SENP6 inh: 84*; HSP90 inh confirm: 23*; FLuc counter: 7; SENP8 conf-1: 91*; SENP6 conf: 90*; SENP7 conf: 98*; Casp3 SENP sel: 90*; Luc interf: 86*

Results for Cn1cc(C(CO)Cc2ccccc2)c2ccccc21 (stereo not drawn) ?
SENP7 block: 2; SENP8 block-1: -8; SENP8 block-2: 1; SENP6 inh: -10

How did Cc1c(C)c2ccc(OCC(=O)Nc3ccccn3)cc2oc1=O do in these assays?
SENP7 block: 95*; SENP8 block-1: 48; SENP8 block-2: -341; HSP90 inh: 25*; SENP6 inh: 64*; HSP90 inh confirm: 64*; FLuc counter: 28*; SENP8 conf-1: 18; SENP6 conf: 8; SENP7 conf: -2; Casp3 SENP sel: 11; Luc interf: -8

What do the screens show for `O=C(O)c1cccc(N/N=C/c2cccc3ccccc23)c1`?
SENP7 block: 55*; SENP8 block-1: 95*; SENP8 block-2: -35; HSP90 inh: 63*; SENP6 inh: 97*; HSP90 inh confirm: 87*; FLuc counter: 90*; SENP8 conf-1: 100*; SENP6 conf: 100*; SENP7 conf: 103*; Casp3 SENP sel: 94*; Luc interf: 99*

Results for O=C(CCc1ccccc1)NC(=S)Nc1cccc(Br)c1 ?
SENP7 block: 1; SENP8 block-1: -4; SENP8 block-2: -1; HSP90 inh: -3; SENP6 inh: 0

Results for O=C(Nc1ccc(F)cc1F)c1ccc2c(c1)OCCO2 ?
SENP7 block: 89*; SENP8 block-1: 78*; SENP8 block-2: 3; HSP90 inh: 23*; SENP6 inh: 89*; HSP90 inh confirm: 32*; FLuc counter: 12*; SENP8 conf-1: 8; SENP6 conf: 82*; SENP7 conf: 98*; Casp3 SENP sel: 93*; Luc interf: 56*

What do the screens show for `CCn1c(N)nc2c1c(=O)n(C)c(=O)n2C`?
SENP7 block: -4; SENP8 block-1: 1; SENP8 block-2: 26; HSP90 inh: -1; SENP6 inh: -9

From PubChem BioAssay
